Assays:
Assay in all cases: DAPPL (digital affinity profiling via proximity ligation, sequencing); 10 mM Tris-HCl pH 7.5, 50 mM NaCl, 1 mM DTT, 4% glycerol, room temperature, 30 min; GST-TFs on glutathione beads, 16-mer random dsDNA library, 0.1% formaldehyde crosslink after washing; high values mean tight binding
Conditions in all cases: protein: recombinant; tags: N-terminal GST; dsDNA, one strand shown
FLI1 = target: T1, FLI1 (Homo sapiens, UniProt Q01543 1-452)
T1 sequence: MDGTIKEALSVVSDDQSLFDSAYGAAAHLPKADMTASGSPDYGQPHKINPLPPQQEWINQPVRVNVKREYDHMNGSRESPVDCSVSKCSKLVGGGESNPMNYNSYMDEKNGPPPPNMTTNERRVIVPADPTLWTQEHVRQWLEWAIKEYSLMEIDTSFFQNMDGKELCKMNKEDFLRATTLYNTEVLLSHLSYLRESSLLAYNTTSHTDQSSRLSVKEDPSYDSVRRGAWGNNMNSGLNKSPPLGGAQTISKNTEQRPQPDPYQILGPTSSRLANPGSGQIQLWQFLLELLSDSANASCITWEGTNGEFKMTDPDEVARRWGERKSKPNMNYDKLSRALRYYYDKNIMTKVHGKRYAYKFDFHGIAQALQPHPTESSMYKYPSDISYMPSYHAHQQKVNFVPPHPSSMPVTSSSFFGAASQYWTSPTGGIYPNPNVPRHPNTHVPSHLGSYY
In short: (§1)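 Human transcription factors were made in yeast as GST fusions, captured on glutathione beads and barcoded with DNA. With a tag-only sample included, the pool was incubated with 200 nmole of a random double-stranded 16-mer DNA library in Tris/NaCl/DTT/glycerol buffer at room temperature for 30 min, then crosslinked with 0.1% formaldehyde after washing, ligated by proximity, amplified and sequenced. For binding signal, each hexamer's read frequency for a factor is divided by its frequency for the tag-only sample.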

ELK1 = target: T2, ELK1 (Homo sapiens, UniProt P19419 1-428)
T2 sequence: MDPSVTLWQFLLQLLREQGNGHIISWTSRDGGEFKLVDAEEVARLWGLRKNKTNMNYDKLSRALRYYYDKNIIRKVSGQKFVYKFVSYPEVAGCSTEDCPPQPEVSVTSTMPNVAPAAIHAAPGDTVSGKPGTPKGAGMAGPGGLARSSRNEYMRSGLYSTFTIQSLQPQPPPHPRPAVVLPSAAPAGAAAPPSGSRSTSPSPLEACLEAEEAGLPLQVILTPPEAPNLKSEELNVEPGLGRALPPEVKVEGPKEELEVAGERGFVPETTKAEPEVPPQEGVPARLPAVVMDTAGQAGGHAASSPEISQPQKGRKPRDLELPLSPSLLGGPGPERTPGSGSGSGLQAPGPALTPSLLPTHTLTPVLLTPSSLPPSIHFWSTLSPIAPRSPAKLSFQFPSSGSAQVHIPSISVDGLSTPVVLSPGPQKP
In short: as §1

GABPA = target: T3, GABPA (Homo sapiens, UniProt Q06546 1-454)
T3 sequence: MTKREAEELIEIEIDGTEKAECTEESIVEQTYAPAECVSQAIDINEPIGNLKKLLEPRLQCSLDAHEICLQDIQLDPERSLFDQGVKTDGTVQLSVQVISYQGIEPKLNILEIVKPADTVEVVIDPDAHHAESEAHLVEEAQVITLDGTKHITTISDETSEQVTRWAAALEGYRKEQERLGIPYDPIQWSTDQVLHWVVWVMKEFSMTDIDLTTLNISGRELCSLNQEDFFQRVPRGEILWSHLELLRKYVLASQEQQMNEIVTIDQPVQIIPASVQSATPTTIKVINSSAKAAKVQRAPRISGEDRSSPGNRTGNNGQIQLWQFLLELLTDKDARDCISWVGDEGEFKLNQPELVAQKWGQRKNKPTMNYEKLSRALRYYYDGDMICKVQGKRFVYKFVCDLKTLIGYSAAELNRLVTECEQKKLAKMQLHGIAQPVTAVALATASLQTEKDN
In short: as §1

ERG = target: T4, ERG (Homo sapiens, UniProt P11308 1-479)
T4 sequence: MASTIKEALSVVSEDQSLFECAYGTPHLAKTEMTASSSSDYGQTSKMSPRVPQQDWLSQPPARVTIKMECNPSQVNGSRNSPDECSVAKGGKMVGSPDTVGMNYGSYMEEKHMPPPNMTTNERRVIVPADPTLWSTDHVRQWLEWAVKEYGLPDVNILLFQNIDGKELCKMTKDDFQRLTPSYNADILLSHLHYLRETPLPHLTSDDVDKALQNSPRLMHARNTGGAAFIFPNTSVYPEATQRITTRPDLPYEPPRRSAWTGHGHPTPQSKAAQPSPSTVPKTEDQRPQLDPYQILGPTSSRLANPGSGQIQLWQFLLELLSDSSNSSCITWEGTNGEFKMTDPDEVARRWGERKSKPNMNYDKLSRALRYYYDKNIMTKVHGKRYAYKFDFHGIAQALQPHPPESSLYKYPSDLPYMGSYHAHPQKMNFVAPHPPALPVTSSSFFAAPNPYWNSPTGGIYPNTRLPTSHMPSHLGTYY
In short: as §1

ELF1 = ELF1 (Homo sapiens, UniProt P32519 1-619)
In short: as §1

EHF = target: T5, EHF (Homo sapiens, UniProt Q9NZC4 1-300)
T5 sequence: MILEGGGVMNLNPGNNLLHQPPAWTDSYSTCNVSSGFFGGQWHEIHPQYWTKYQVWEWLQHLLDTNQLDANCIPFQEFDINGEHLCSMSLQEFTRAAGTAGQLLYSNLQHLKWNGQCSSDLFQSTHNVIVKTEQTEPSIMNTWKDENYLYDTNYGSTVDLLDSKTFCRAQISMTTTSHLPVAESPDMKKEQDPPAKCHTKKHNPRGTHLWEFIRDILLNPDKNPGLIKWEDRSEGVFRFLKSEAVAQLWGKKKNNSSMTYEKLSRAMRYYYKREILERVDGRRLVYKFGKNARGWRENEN
In short: as §1

SPI1 = SPI1 (Homo sapiens, UniProt P17947 1-270)
In short: as §1

SPIB = SPIB (Homo sapiens, UniProt Q01892 1-262)
In short: as §1

ELK3 = target: T6, ELK3 (Homo sapiens, UniProt P41970 1-407)
T6 sequence: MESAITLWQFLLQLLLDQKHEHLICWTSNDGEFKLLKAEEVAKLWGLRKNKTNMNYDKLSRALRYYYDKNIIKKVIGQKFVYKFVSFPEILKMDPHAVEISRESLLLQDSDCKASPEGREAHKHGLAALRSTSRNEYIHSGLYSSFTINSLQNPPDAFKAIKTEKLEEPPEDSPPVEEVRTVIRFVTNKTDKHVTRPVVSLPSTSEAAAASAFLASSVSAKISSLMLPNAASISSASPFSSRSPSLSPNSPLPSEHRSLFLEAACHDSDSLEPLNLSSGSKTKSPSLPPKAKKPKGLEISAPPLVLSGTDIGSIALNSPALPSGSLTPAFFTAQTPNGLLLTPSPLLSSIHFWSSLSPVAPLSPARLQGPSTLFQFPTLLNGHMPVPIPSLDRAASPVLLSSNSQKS
In short: as §1

FEV = target: T7, FEV (Homo sapiens, UniProt Q99581 1-238)
T7 sequence: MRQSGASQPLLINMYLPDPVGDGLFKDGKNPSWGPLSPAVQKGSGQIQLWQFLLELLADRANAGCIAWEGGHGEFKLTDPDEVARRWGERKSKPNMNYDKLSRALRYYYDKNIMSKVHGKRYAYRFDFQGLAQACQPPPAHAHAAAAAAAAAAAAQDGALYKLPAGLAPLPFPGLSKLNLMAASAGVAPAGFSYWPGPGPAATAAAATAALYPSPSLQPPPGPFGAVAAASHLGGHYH
In short: as §1

ETV5 = ETV5 (Homo sapiens, UniProt P41161 1-510)
In short: as §1

SPIC = target: T8, SPIC (Homo sapiens, UniProt Q8N5J4 1-248)
T8 sequence: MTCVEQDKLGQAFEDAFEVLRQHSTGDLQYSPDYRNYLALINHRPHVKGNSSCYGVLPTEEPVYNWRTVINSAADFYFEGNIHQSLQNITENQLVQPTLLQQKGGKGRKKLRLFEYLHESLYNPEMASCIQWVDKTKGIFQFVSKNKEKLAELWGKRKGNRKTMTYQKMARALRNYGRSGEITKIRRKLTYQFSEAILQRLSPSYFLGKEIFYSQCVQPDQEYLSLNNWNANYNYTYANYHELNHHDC
In short: as §1

ELF4 = ELF4 (Homo sapiens, UniProt Q99607 1-663)
In short: as §1

ELK4 = target: T9, ELK4 (Homo sapiens, UniProt P28324-2 1-405)
T9 sequence: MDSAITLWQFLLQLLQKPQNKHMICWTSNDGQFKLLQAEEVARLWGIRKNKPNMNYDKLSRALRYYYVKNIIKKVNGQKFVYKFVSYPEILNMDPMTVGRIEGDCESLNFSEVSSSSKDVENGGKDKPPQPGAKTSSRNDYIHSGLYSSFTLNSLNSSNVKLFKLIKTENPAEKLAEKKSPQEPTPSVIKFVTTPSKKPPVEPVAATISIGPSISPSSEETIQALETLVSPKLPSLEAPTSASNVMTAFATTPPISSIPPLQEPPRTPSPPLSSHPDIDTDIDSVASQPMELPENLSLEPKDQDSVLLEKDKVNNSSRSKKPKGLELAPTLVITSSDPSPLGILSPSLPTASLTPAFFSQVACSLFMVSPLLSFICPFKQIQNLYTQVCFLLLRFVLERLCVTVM
In short: as §1

ETV2 = target: T10, ETV2 (Homo sapiens, UniProt O00321 1-342)
T10 sequence: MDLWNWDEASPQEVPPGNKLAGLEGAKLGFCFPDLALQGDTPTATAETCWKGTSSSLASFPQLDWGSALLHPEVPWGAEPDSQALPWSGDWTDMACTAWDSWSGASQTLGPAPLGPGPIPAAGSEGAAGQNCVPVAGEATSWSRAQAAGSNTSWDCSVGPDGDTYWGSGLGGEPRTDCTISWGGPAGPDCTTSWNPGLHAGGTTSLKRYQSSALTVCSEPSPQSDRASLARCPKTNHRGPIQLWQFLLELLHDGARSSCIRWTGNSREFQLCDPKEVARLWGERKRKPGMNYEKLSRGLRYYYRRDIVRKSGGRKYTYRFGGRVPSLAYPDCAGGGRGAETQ
In short: as §1

ELF3 = target: T11, ELF3 (Homo sapiens, UniProt P78545 1-371)
T11 sequence: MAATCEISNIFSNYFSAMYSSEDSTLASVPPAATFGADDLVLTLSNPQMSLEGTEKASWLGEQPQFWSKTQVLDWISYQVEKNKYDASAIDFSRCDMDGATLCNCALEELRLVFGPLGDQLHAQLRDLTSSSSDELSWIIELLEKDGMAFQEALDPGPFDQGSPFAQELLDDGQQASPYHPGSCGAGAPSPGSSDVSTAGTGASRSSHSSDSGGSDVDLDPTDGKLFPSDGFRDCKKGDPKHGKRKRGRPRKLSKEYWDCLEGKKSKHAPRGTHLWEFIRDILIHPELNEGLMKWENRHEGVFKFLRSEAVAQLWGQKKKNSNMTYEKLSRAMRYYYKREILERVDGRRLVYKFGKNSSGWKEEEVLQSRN
In short: as §1

ETV1 = ETV1 (Homo sapiens, UniProt P50549 1-477)
In short: as §1

Chain of ELF1 (P32519 whole entry): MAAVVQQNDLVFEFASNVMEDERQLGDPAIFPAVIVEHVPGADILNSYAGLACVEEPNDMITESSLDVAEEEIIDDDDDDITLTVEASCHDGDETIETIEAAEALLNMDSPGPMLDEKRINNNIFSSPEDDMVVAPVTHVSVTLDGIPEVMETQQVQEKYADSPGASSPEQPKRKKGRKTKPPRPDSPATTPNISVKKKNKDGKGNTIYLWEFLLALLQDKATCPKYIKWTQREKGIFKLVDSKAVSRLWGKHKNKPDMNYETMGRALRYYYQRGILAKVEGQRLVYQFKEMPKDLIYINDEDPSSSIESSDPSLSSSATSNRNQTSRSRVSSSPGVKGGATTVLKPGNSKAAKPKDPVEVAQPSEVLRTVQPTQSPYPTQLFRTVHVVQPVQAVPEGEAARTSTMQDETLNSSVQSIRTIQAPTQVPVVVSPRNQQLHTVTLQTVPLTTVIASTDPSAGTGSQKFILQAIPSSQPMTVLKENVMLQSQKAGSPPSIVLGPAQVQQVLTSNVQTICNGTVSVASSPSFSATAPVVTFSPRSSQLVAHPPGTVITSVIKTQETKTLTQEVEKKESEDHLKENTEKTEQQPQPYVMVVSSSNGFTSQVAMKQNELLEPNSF
Chain of ELF4 (Q99607 whole entry): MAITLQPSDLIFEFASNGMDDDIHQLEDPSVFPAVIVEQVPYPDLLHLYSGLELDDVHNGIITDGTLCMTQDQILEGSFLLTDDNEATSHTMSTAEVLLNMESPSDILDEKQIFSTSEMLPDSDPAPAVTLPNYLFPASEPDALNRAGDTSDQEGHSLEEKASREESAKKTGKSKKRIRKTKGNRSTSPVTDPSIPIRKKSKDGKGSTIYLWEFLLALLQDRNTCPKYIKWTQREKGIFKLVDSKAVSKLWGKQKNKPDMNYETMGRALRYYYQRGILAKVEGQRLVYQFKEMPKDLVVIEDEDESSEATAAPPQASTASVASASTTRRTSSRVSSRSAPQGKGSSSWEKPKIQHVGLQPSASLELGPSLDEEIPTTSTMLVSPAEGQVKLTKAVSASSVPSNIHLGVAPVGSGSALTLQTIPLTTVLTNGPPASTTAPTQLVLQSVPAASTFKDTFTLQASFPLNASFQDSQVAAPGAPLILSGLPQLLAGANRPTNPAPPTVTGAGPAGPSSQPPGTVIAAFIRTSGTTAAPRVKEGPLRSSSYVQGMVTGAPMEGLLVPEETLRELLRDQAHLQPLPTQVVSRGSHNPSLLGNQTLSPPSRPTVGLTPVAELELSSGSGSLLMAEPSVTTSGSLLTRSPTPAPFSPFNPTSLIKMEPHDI
Chain of ETV1 (P50549 whole entry): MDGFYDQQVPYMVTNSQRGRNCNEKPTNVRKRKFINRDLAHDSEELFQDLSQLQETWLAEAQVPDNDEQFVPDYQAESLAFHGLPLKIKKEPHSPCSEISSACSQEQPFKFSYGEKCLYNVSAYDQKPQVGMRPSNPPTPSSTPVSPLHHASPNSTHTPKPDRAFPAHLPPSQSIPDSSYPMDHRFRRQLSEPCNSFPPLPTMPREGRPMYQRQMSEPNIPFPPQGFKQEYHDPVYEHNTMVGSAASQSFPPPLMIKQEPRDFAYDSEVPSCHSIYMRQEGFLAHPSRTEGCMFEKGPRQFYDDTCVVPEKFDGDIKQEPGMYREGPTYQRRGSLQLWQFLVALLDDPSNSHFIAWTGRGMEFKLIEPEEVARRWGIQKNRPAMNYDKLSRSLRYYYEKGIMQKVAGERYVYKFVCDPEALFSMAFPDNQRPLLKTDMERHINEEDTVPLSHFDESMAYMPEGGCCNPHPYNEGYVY
Chain of SPIB (Q01892 whole entry): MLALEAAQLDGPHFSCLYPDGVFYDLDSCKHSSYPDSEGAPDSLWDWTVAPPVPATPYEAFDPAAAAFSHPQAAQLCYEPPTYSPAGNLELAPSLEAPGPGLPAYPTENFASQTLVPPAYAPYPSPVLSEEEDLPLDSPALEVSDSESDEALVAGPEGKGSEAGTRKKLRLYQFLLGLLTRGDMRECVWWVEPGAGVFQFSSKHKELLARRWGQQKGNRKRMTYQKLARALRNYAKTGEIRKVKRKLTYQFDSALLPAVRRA
Chain of ETV5 (P41161 whole entry): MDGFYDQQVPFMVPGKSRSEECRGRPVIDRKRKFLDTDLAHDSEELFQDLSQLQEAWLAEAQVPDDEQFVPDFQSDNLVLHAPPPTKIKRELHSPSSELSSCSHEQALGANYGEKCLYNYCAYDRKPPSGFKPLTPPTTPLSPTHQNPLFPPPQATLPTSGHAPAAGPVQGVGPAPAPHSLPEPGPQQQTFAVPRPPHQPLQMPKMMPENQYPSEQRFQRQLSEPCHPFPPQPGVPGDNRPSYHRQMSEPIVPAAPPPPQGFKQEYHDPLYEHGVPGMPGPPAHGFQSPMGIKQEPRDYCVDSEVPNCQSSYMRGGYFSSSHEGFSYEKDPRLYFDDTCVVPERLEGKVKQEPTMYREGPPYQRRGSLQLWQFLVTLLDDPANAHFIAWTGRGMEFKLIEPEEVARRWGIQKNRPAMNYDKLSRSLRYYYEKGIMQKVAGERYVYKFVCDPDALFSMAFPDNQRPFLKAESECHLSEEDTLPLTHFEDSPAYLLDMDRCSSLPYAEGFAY

In the case of CGTAAC, the binding signal (FLI1) is reported as 1.19 fold enrichment (6-mer frequency, TF over GST control), the binding signal (ELK1) is reported as 1.12 fold enrichment (6-mer frequency, TF over GST control) and the binding signal (GABPA) is reported as 1.17 fold enrichment (6-mer frequency, TF over GST control). For the same sequence, the binding signal (ERG) was 1.07 fold enrichment (6-mer frequency, TF over GST control), the binding signal (ELF1) was 1.11 fold enrichment (6-mer frequency, TF over GST control) and the binding signal (EHF) was 1.16 fold enrichment (6-mer frequency, TF over GST control). For the same sequence, the binding signal (SPI1) was 1.08 fold enrichment (6-mer frequency, TF over GST control), the binding signal (SPIB) was 1.16 fold enrichment (6-mer frequency, TF over GST control) and the binding signal (ELK3) was 1.07 fold enrichment (6-mer frequency, TF over GST control). The binding signal (FEV) was 1.09 fold enrichment (6-mer frequency, TF over GST control), the binding signal (ETV5) was 1.1 fold enrichment (6-mer frequency, TF over GST control) and the binding signal (SPIC) was 1.27 fold enrichment (6-mer frequency, TF over GST control). For the same sequence, the binding signal (ELF4) was 1.23 fold enrichment (6-mer frequency, TF over GST control), the binding signal (ELK4) was 1.13 fold enrichment (6-mer frequency, TF over GST control) and the binding signal (ETV2) was 1.12 fold enrichment (6-mer frequency, TF over GST control). The binding signal (ELF3) was 1.18 fold enrichment (6-mer frequency, TF over GST control) and the binding signal (ETV1) was 1.13 fold enrichment (6-mer frequency, TF over GST control).

With TCGCCG the binding signal (FLI1) was 1.14 fold enrichment (6-mer frequency, TF over GST control), the binding signal (ELK1) was 1.24 fold enrichment (6-mer frequency, TF over GST control) and the binding signal (GABPA) was 1.27 fold enrichment (6-mer frequency, TF over GST control). The binding signal (ERG) was 1.24 fold enrichment (6-mer frequency, TF over GST control), the binding signal (ELF1) was 1.23 fold enrichment (6-mer frequency, TF over GST control) and the binding signal (EHF) was 1.34 fold enrichment (6-mer frequency, TF over GST control). For the same sequence, the binding signal (SPI1) was 1.14 fold enrichment (6-mer frequency, TF over GST control), the binding signal (SPIB) was 1.16 fold enrichment (6-mer frequency, TF over GST control) and the binding signal (ELK3) was 1.16 fold enrichment (6-mer frequency, TF over GST control). For the same sequence, the binding signal (FEV) was 1.26 fold enrichment (6-mer frequency, TF over GST control), the binding signal (ETV5) was 1.03 fold enrichment (6-mer frequency, TF over GST control) and the binding signal (SPIC) was 1.09 fold enrichment (6-mer frequency, TF over GST control). For the same sequence, the binding signal (ELF4) was 1.21 fold enrichment (6-mer frequency, TF over GST control), the binding signal (ELK4) was 1.3 fold enrichment (6-mer frequency, TF over GST control) and the binding signal (ETV2) was 1.2 fold enrichment (6-mer frequency, TF over GST control). For the same sequence, the binding signal (ELF3) was 1.21 fold enrichment (6-mer frequency, TF over GST control) and the binding signal (ETV1) was 1.37 fold enrichment (6-mer frequency, TF over GST control).
